Article PMC4336329 (PLoS ONE, 2015)
The campaign covered roughly 310,000 compounds. About 14,000 (4.5%) showed an effect of 50% or more. The effect is printed as a negative number. Shown is part of a subset that was picked to be rich in strong results.

biological target: human ether-à-go-go-related gene (hERG) potassium channel (human, UniProt Q12809); assay: primary screen, population patch clamp on CHO cells stably expressing hERG; higher = less effect of the substance
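Also: peak tail current of the secondary pulse compared with the same well before compound.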

human ether-à-go-go-related gene (hERG) potassium channel, sequence (Q12809 whole entry, looked up): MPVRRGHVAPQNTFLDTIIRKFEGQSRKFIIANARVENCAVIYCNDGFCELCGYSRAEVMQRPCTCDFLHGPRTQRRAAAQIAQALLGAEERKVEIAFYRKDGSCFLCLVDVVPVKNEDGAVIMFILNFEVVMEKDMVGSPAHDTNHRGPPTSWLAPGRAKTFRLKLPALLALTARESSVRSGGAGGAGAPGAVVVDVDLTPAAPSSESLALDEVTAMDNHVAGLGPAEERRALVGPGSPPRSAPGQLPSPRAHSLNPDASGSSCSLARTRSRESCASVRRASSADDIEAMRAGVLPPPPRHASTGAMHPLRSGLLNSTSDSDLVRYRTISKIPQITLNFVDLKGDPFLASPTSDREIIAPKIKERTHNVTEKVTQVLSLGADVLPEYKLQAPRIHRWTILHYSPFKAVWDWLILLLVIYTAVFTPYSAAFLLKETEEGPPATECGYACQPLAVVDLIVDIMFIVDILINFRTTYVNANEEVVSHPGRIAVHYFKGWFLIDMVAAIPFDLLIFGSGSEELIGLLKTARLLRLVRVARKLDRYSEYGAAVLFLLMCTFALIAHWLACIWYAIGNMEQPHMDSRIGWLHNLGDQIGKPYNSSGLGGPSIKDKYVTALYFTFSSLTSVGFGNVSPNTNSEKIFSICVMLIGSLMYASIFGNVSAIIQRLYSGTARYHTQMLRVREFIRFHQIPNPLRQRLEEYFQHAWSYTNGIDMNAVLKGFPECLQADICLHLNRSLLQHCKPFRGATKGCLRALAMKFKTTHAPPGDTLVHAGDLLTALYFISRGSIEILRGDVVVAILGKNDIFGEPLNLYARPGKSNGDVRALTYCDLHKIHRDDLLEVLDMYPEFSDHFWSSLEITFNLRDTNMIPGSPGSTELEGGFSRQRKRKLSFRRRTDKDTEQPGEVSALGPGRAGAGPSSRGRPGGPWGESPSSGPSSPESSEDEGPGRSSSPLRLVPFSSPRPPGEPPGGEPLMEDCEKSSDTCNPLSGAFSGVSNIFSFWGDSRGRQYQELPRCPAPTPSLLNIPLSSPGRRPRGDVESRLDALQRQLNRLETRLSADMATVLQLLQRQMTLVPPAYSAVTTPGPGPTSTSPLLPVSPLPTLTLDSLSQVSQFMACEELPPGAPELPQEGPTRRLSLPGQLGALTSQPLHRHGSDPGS

SMILES	hERG current change (%, negative = inhibition) at 10uM [%]
CCOc1ccccc1NC(=O)NCc1ccc2c(c1)OCO2	22.4
COc1ccc(OC)c(NC(=S)NCc2cccnc2)c1	8.59
CC(C)Cc1ccc(C(C)C(N)=Nc2ccc(O)cc2)cc1.Cl (stereo not drawn)	-80.2
CC(C)CNC(=S)N1CCC(NC(=O)c2ccco2)CC1	-65.7
Cc1ccc(S(=O)(=O)c2cc3c(=O)n4ccccc4nc3n(C)c2=N)cc1C	-2.47
O=C(c1cccs1)c1ccc(-c2cccs2)s1	1.57
O=c1[nH]nc(CNc2ccc(O)cc2)c2ccccc12	-6.61
COCCN(CCOC)c1ncc(Cl)c(C(=O)c2c(C)cc3ccccn23)n1	-4.6
CC(C)C1Cc2c(sc3c2c(=O)n(Cc2ccccc2)c2nncn32)CO1 (stereo not drawn)	-11
CCC(C)(C(=O)NC1CCCCC1)N(Cc1ccco1)C(=O)c1cnccn1 (stereo not drawn)	-11.3
O=C(c1cc(-c2ccccc2Cl)nc2ccccc12)N1CCOCC1	-6.68
CC1CCN(CC(=O)Nc2ccccc2C(=O)NC2CC2)CC1	-17.4
Cc1[nH][nH]c(=O)c1C(c1ccc([N+](=O)[O-])cc1)c1c(C)[nH][nH]c1=O	23.9
CCOC(=O)C1=C(C)Nc2ccccc2N/C1=N\S(=O)(=O)c1cccc(Cl)c1	0.773
O=C1N(Cc2cccnc2)C[C@@H]2C[C@@H](c3ccc(C(F)(F)F)cc3)N3CCC[C@@]123	-53.9
COc1ccc(CCN(C)Cc2cccc3ccccc23)cc1OC	-73.8
O=C(COc1ccc(Br)cc1)N(Cc1cccs1)C1CCS(=O)(=O)C1 (stereo not drawn)	-51.7
Cc1ccc2nc(-c3ccc(NC(=O)CN4C(=O)NC(C)(c5ccc(OC(F)F)cc5)C4=O)cc3)sc2c1 (stereo not drawn)	12.4
CCOC(=O)C1CCN(C(=O)Cn2c(=O)c3cccn3c3cccnc32)CC1	3.76
O=C(C1CC1)N1CCN(c2ccnc3cc(Cl)ccc23)CC1	-73.6
N/C(=N/[N+](=O)[O-])N1CCN(C(=O)Oc2ccc([N+](=O)[O-])cc2)CC1	-36.5

SMILES	hERG current change (%, negative = inhibition) at 10uM [%]
CCOc1ccc(/C(O)=C2/C(=O)C(=O)N(CCN(CC)CC)C2c2cccs2)cc1 (stereo not drawn)	8.37
COc1ccc(N2CCN(C(=O)COC(=O)CCOc3ccccc3C)CC2)cc1	-62.5
CCN(CC)CCN(C(=O)Cn1nnc(-c2ccc(C)o2)n1)C(C(=O)NC(C)(C)C)c1cccs1 (stereo not drawn)	-41.6
O=C(NC1CCN(CCc2c[nH]c3ccccc23)CC1)c1ccccc1	-71.7
COC(=O)C1=C(c2ccc(OC(F)(F)F)cc2)C[C@@H]2CC[C@H]1N2C(=O)N1CCCCC1	-56.3
O=C(CN1CCN(S(=O)(=O)c2ccccc2)CC1)NC1CC1	15.3
Cc1ccc(S(=O)(=O)N2CCN(S(C)(=O)=O)C2c2ccccc2)cc1 (stereo not drawn)	-37.2
CCOC(=O)c1sc(NC(=O)CSc2nccc(C)n2)c(C#N)c1C	-4.68
CN(C)c1ccc(-c2nnc(-c3cccnc3)o2)cc1	7.04
COCCN(C(=O)COC(=O)c1ccccc1Nc1ccccc1)c1c(N)n(Cc2ccccc2)c(=O)[nH]c1=O	-44.9
Cl.Fc1ccc(CN2C3=NCCN3c3ccccc32)cc1	-54.9
Cc1cccc(N(C)c2ncnc3onc(-c4ccc(F)cc4)c23)c1C	-8.28
C/C(=N/OC(=O)c1c(F)cccc1F)c1nccs1	3.34
CC(=O)N1CCN(c2ccnc3cc(Cl)ccc23)CC1	-50.4
Cc1cccnc1NC(=O)Nc1ccc(Cl)cc1	9.39
CC1(C)CC(=O)C(C=NCCN2CCN(C(=O)Cc3ccc(Cl)cc3)CC2)=C(O)C1	-62
CCN(CC)Cc1c(C(=O)N/N=C/c2c(Cl)cccc2Cl)nnn1-c1nonc1N	11.8
C[n+]1cn(Cc2ccc(C#N)cc2)c2ccccc21.[Cl-]	2.75
CCC(=O)N/N=c1/sc2ccccc2n1C	13.9
Cc1ccccc1NC(=O)Cc1nc(COC(=O)c2ccc(Cl)c(S(N)(=O)=O)c2)cs1	-60.9
Cc1cc(=O)oc2cc(Oc3ccc([N+](=O)[O-])cc3[N+](=O)[O-])ccc12	-64.4

SMILES	hERG current change (%, negative = inhibition) at 10uM [%]
O=C(O)COc1ccccc1/C=C1\SC(=S)N(c2cccnc2)C1=O	-10.1
O=C(CSc1nc(=O)n2ccccc2n1)NCc1ccc2c(c1)OCO2	-37.8
O=C(N/C(=C/c1cccc([N+](=O)[O-])c1)C(=O)N1CCCCC1)c1ccco1	-2.24
Cc1sc(NC(=O)c2ccco2)c(C(c2cccnc2)N2CCN(c3ccc(F)cc3)CC2)c1C (stereo not drawn)	1.92
O=C(NC(Cc1c[nH]c2ccccc12)C(=O)O)/C(=C\c1ccc2c(c1)OCO2)NC(=O)c1ccccc1 (stereo not drawn)	-7.13
NC(=O)COn1c(SCC(N)=O)nc2ccccc2c1=O	19.3
O=C(Nc1ccc(C(=O)N2CCOCC2)cc1)c1cccc(Br)c1	3.11
COc1ccc(CCNC(=S)Nc2cccc(C)c2)cc1	-8.64
CC(C)(C)NC(=O)C(Cc1ccccc1)N1C(=O)c2ccccc2C1=O (stereo not drawn)	6.68
COC(=O)Nc1sc2c(c1C(N)=O)CCCCCC2	11.9
CCCCCCCCNC(=O)c1cnccn1	-7.1
N[C@@]12CCc3nonc3[C@]1(O)CC(c1ccccc1)=[N+]2[O-]	-0.645
CC(C)(C)c1cc(NCCCn2ccnc2)n2ncc(-c3ccccc3)c2n1	-18
CC1CCCN(C(=O)NC(=O)c2ccc(Cl)cc2)C1 (stereo not drawn)	3.85
Cc1cc(C(=O)CSc2ncn[nH]2)c(C)n1-c1cccc(S(=O)(=O)N2CCOCC2)c1	-28.5
O=C(c1ccncc1)c1ccc(N2CCN(C3CC(=O)N(Cc4ccccc4)C3=O)CC2)cc1 (stereo not drawn)	-76.2
CCOc1ccc(C(=O)CN2CCN(S(=O)(=O)c3ccc(F)cc3)CC2)cc1	-63
COc1ccc(CCNC(=O)c2cc3c(=O)n4cccc(C)c4nc3n(CCCN3CCOCC3)c2=N)cc1	-76.2
CCOc1ccc(S(=O)(=O)Nc2ccc(C(=O)N3CC(C)OC(C)C3)cc2)cc1 (stereo not drawn)	0.557
C=CCN(C(=O)CCC(=O)O)C1CC(=O)N(c2ccc(OCCC)cc2)C1=O (stereo not drawn)	0.711
CCNC(=O)c1ccc2c(c1)C1C3CCC(C3)C1C(c1ccccc1)N2 (stereo not drawn)	-5.8

SMILES	hERG current change (%, negative = inhibition) at 10uM [%]
CCOC(=O)N1CCN(Cc2nc(-c3ccc(OC)cc3)no2)CC1	-4.74
CCOC(=O)C1(Cc2ccccc2)CCN(Cc2cn[nH]c2-c2ccccc2)CC1	-28.8
Cc1ccc(C)c(NC(=O)CN(C)C(=O)c2ccc(Cl)nc2)c1	-7.48
COc1cc(NC(=O)Cn2cnc(S(=O)(=O)N3CCCCC3)c2)cc(OC)c1OC	14.9
COc1ccc(-n2nnc3c(SCC(=O)Nc4ccc5c(c4)OCCO5)ncnc32)cc1	0.643
Cn1c(NCCCN2CCOCC2)nc2c1c(=O)n(Cc1ccc(Cl)c(Cl)c1)c(=O)n2C	-46
CC(C)(C)c1ccc(C(=O)N2CCN(CCNC(=O)C(=O)NCc3ccc(Cl)cc3)CC2)cc1	-41.1
CC(CN(C)Cc1ccccc1)OC(=O)c1ccc2c(c1)OCCO2.Cl (stereo not drawn)	5.15
Cn1c(COc2ccc(C(=O)O)cc2)nc2ccccc21	14.7
CCN1CCN(c2c(S(=O)(=O)c3ccc(C)c(C)c3)cnc3ccc(F)cc23)CC1	-53.4
CCOC(=O)c1c(NC(=O)Nc2ccc(C)cc2)sc2c1CCN(C)C2	-47.6
COCCC(=O)N1CCC(Oc2ccc(C(=O)N3CCC(N(C)C)C3)cc2)CC1 (stereo not drawn)	20.7
CC1CN(c2ccc([N+](=O)[O-])cn2)CC(C)O1 (stereo not drawn)	-19.7
COc1ccc(NC(=O)CSc2nc3c([nH]c4ccccc43)c(=O)n2C)cc1	0.41
CC1CC(C)CN(CCCNC(=O)c2ccc3nc(N4CCOCC4)sc3c2)C1 (stereo not drawn)	-19.5
CCc1ccc(NC(=O)C(=O)N/N=C(\C)CC(=O)NCCOC)cc1	-2.99
O=C(Nc1ccc2nc(C3CC3)n(Cc3ccccc3)c(=O)c2c1)C1CC1	-6.15
COCCn1nnnc1CN(CCc1ccccc1)Cc1cc2cc(OC)ccc2[nH]c1=O	-47.8
CCCCSCCCNC(=S)Nc1ccccc1C	5.08
COc1ccc(/C=N/NC(=O)c2c(C)nc3ccc(Br)cn23)cc1OC	-0.597
CC(C)Cc1oc(C(=O)O)cc1CN.Cl	-4.32
